Data as given in PubChem BioAssay (Tox21).
Results filed as inconclusive are left out. Active and inactive are the calls of the source. Unless noted, calls follow the shape of the full dose curve.

What was measured:
[1] = Nuclear factor erythroid 2-related factor 2/antioxidant responsive element (Nrf2/ARE) small molecule agonists: qHTS cell viability counter screen in human keratinocytes (AID 1919968; active = well fitted curve in the direction sought with a large enough effect in the repeat runs; an effect the other way counts as inactive or inconclusive; also: nearly all actives have a fitted effect of over 55% in size)
In short: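 In human HaCaT keratinocytes stably expressing an ARE-driven luciferase, compound exposure lasted 23 h at 37 C under 5% CO2. Viable cells are quantified with a protease-based fluorogenic reagent (CellTiter-Fluor) read 1 h after addition.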

[2] = Nuclear factor erythroid 2-related factor 2/antioxidant responsive element (Nrf2/ARE) small molecule agonists: luciferase reporter gene qHTS assay in human keratinocytes (AID 1919969); also: nearly all actives have a fitted effect of over 35% in size
[3] = molecular target: Gonadotropin-releasing hormone receptor (Homo sapiens) (UniProt P30968); assay: Human gonadotropin-releasing hormone receptor (GnRHR) small molecule agonists, calcium flux assay in GnRHR-HEK293 cells (AID 1920063); also: nearly all actives have a fitted effect of over 35% in size
In short: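 Intracellular calcium rise is the read-out: engineered human GnRHR HEK293 cells, dye-loaded, are exposed to DMSO-dissolved compounds and fluorescence at Ex/Em 480/540 is tracked for 3 min.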

[4] = molecular target: KiSS-1 receptor (Homo sapiens) (UniProt Q969F8); assay: Human kisspeptin (KISS1R) small molecule agonists, calcium flux assay in KISS1R-HEK293 cells (AID 1920064; active = well fitted curve in the direction sought with a large enough effect in the repeat runs; an effect the other way counts as inactive or inconclusive)
In short: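 Concentration-response testing used 15 concentrations in triplicate on human KISS1R-expressing HEK293 cells. Calcium-dependent fluorescence (Ex/Em 480/540) was followed kinetically for 3 min after compound transfer.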

[5] = G protein-coupled receptor (GPCR) small molecule agonists, calcium flux assay: HEK293 wild type cell line counter screen (AID 1920065)
In short: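 Fluorescence intensity signals activation. After overnight (18 h) culture and a 1 h calcium dye load at 37 C, compounds are added by pin tool and the plate read at 480/540 nm for 3 min in 1 s steps.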

[6] = p53 small molecule agonists, cell-based qHTS assay with human liver microsomes: qHTS cell viability counter screen (AID 1963579); also: nearly all actives have a fitted effect of over 45% in size
In short: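 Seed p53RE-bla cells at 4,000 per well; incubate 5 h at 37 C; add compound, human liver microsomes and NADPH; incubate 16 h at 37 C; add CellTiter-Glo; after 30 min at room temperature, read luminescence.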

[7] = p53 small molecule agonists, cell-based qHTS assay with rat liver microsomes: qHTS cell viability counter screen (AID 1963580); also: nearly all actives have a fitted effect of over 45% in size
In short: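 Counter screen for cytotoxicity under metabolic activation: rat liver microsomes and NADPH, 0.5 mg/mL final each, added with compounds to p53RE-bla HCT-116 cells; 16 h at 37 C, then ATP luminescence read.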

[8] = p53 small molecule agonists, cell-based qHTS assay: qHTS cell viability counter screen (AID 1963581); also: nearly all actives have a fitted effect of over 45% in size
In short: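 Luminescence from CellTiter-Glo, reflecting ATP content, serves as the cytotoxicity measure; it is taken after the 2 h reporter substrate step in HCT-116 p53RE-bla cells dosed for 16 h at 37 C.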

[9] = molecular target: 5-hydroxytryptamine receptor 2A (Homo sapiens) (UniProt P28223); assay: 5-hydroxytryptamine receptor 2A (HTR2A) small molecule antagonists, cell-based qHTS assay (AID 1963586); also: nearly all actives have a fitted effect of over 45% in size
In short: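 CHO cells stably expressing human HTR2A were plated for 18 h at 37 C, then loaded with calcium dye for 1 h. Compounds were preincubated 5 min at room temperature before DOI (4 nM solution) was added. Kinetic fluorescence was read for 3 min.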

[10] = molecular target: 5-hydroxytryptamine receptor 2A (Homo sapiens) (UniProt P28223); assay: 5-hydroxytryptamine receptor 2A (HTR2A) small molecule agonists, cell-based qHTS assay (AID 1963587); also: nearly all actives have a fitted effect of over 30% in size
In short: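 HTR2A-CHO cells, plated 18 h at 37 C/5% CO2, dye-loaded 1 h at 37 C; compounds in DMSO added by pin tool (agonist mode). Intracellular calcium flux read as kinetic fluorescence on FDSS over 2 min at 1 s intervals.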

[11] = molecular target: Muscarinic acetylcholine receptor M1 (Homo sapiens) (UniProt P11229); assay: Cholinergic receptor muscarinic 1 (CHRM1) small molecule antagonists, cell-based qHTS assay (AID 1963588); also: nearly all actives have a fitted effect of over 40% in size
In short: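 Compounds were tested at 15 concentrations in three independent runs. Dye-loaded CHRM1-CHO cells were exposed 5 min at room temperature before stimulation by acetylcholine added at 50nM. Intracellular calcium was read kinetically on FDSS for 3 min.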

[12] = molecular target: Muscarinic acetylcholine receptor M1 (Homo sapiens) (UniProt P11229); assay: Cholinergic receptor muscarinic 1 (CHRM1) small molecule agonists, cell-based qHTS assay (AID 1963589); also: nearly all actives have a fitted effect of over 35% in size
In short: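 Fluorescent calcium dye reports M1 activation in stably transfected CHO cells. Compounds, 15 concentrations, added after 1 h dye loading at 37 C; kinetic reading at 1 sec intervals.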

[13] = cAMP Responsive Elements (CRE) small molecule agonists, cell-based qHTS assay (AID 1963590)
In short: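 Compound exposure lasted 3 h at 37 C/5% CO2 in CRE-bla HEK 293T cells grown in assay medium with 10% dialyzed FBS and 25 mM HEPES. Reporter signal came from LiveBLAzer B/G FRET substrate, 2 h, room temperature.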

[14] = molecular target: Beta-2 adrenergic receptor (Homo sapiens) (UniProt P07550); assay: Adrenergic beta2 receptor (ADRB2) small molecule antagonists, cell-based qHTS assay (AID 1963592); also: series mostly up to about 92 µM; nearly all actives have a fitted effect of over 50% in size
In short: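 Assay format: CHO-ADRB2 cells, 18-20hr seeding at 37C/5% CO2, then compound plus 1nM isoproterenol agonist mix for 0.5hr RT. Homogeneous time-resolved fluorescence cAMP detection after 1hr, expressed as 665/615 nm ratio.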

[15] = molecular target: D(2) dopamine receptor (Homo sapiens) (UniProt P14416); assay: Dopamine D2 receptor (DRD2) small molecule agonists, cell-based qHTS assay (AID 1963594); also: nearly all actives have a fitted effect of over 35% in size
In short: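 HEK293 cells stably expressing DRD2 were cultured 24 h at 37 C, then given Ro20-1724 (0.1 mM final) and compounds for 10 min at room temperature. NKH477 (200nM) was then added for 30 min. cAMP was read by HTRF.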

[16] = molecular target: D(2) dopamine receptor (Homo sapiens) (UniProt P14416); assay: Dopamine D2 receptor (DRD2) small molecule antagonists, cell-based qHTS assay (AID 1963595; active = well fitted inhibition curve with a large enough effect in the signal ratio in the repeat runs, with a control signal flat; the % refers to the signal ratio)
In short: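 Antagonist mode in DRD2-HEK293 cells: after compound addition with 0.1 mM Ro20-1724, cells received quinpirole (12 nM) and NKH477 (200 nM) for 30 min at room temperature; HTRF cAMP read after 1 h detection.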

[17] = cAMP Responsive Elements (CRE) small molecule antagonists, cell-based qHTS assay (AID 1963591; active = well fitted inhibition curve with a large enough effect in the signal ratio in the repeat runs, not every such curve was filed as active; the % refers to the signal ratio)
In short: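 Stimulation used NKH477 at a final 0.25 uM for 3 h in compound-treated CRE-bla HEK293T cells, seeded 18 h beforehand. Reporter activity was measured with LiveBLAzer B/G FRET substrate after 2 h at room temperature.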

[18] = molecular target: Beta-2 adrenergic receptor (Homo sapiens) (UniProt P07550); assay: Adrenergic beta2 receptor (ADRB2) small molecule agonists, cell-based qHTS assay (AID 1963593);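 also: CHO cells stably overexpressing human ADRB2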
In short: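 CHO cells stably over-expressing ADRB2 were plated overnight at 37C, then dosed with compounds plus a stimulation mix containing 100uM IBMX and 25uM Ro-20-1724 for 0.5hr at room temperature. cAMP was measured by HTRF competition, 1hr.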
% is scaled to controls: 0 for no effect and ±100 for the full control effect.

Chain of KiSS-1 receptor (Homo sapiens) (Q969F8 whole entry, looked up): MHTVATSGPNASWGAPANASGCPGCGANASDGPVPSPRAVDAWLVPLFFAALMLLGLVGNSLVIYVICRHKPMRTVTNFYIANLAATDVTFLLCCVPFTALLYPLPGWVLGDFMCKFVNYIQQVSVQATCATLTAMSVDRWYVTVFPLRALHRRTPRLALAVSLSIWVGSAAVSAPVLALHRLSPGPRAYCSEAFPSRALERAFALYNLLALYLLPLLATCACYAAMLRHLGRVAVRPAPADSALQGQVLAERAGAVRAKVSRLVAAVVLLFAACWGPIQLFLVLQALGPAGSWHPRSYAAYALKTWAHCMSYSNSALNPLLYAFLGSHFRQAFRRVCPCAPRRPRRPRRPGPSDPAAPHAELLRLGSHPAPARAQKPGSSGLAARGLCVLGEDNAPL
Chain of 5-hydroxytryptamine receptor 2A (Homo sapiens) (P28223 whole entry, looked up): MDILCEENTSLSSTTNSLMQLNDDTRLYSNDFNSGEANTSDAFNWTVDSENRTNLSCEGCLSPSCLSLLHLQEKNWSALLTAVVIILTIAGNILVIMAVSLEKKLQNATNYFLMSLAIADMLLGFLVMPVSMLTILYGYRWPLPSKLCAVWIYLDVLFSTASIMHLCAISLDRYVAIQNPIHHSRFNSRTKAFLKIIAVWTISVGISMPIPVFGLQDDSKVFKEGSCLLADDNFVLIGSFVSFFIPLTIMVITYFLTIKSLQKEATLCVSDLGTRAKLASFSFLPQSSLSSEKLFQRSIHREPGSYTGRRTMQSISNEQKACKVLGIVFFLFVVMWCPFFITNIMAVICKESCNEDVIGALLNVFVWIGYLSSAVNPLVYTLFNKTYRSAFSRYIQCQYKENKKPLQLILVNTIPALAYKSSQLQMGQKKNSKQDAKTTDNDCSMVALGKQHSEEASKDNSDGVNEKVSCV
Chain of Muscarinic acetylcholine receptor M1 (Homo sapiens) (P11229 whole entry, looked up): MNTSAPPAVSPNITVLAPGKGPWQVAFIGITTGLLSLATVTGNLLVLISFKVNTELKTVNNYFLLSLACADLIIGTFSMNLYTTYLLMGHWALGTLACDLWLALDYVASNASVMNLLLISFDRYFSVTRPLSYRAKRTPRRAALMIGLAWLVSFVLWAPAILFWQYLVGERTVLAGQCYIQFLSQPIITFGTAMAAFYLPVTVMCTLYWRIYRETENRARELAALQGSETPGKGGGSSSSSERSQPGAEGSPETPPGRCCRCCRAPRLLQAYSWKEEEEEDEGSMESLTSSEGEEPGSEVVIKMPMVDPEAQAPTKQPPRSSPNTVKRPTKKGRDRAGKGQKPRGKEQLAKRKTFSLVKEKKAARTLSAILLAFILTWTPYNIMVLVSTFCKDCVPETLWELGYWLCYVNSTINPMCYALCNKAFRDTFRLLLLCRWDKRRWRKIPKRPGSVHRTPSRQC
Chain of Gonadotropin-releasing hormone receptor (Homo sapiens) (P30968 whole entry, looked up): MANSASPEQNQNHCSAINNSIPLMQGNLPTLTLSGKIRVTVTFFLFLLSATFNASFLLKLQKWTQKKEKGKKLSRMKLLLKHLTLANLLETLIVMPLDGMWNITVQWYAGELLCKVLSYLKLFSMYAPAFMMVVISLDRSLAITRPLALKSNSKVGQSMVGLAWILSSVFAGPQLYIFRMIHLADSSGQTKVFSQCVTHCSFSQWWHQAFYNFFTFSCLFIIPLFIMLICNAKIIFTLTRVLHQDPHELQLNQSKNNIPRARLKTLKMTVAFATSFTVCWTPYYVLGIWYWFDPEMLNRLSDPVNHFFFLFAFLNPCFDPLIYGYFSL
Chain of Beta-2 adrenergic receptor (Homo sapiens) (P07550 whole entry, looked up): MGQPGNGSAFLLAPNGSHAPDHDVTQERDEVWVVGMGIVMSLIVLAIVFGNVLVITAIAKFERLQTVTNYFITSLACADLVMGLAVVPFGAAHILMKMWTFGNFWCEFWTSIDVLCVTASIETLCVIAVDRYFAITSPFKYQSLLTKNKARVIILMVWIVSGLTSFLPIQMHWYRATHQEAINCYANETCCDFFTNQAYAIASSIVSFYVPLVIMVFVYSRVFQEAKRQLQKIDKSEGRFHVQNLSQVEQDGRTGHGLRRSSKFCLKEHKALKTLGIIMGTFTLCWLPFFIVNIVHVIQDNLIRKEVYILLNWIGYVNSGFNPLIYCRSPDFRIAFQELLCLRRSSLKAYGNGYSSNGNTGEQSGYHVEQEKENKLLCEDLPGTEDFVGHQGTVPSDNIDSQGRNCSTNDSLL
Chain of D(2) dopamine receptor (Homo sapiens) (P14416 whole entry, looked up): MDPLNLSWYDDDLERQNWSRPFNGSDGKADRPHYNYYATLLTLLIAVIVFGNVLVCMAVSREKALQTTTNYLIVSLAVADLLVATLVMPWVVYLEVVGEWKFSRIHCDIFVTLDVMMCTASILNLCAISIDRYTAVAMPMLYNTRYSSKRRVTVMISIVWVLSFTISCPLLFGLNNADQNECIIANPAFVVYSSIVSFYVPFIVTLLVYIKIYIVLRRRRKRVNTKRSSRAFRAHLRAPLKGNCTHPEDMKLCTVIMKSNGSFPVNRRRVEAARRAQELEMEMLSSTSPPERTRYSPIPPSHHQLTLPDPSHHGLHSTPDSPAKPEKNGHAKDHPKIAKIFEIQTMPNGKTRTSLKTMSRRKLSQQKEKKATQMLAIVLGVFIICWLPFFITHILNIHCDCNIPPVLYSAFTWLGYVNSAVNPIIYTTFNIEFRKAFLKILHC

N[C@@H](CCC(=O)O)C(=O)O
inactive: Potency [1] | Potency [2] | Potency [3] | Potency [4] | Potency [5] | Potency [6] | Potency [7] | Potency [8] | Potency [9] | Potency [10] | Potency [11] | Potency [12] | Potency [13] | Potency [14] | Potency [15] | Potency [16]

O=S(=O)(O)SSS(=O)(=O)O
inactive: Potency [1] | Potency [2] | Potency [3] | Potency [4] | Potency [5] | Potency [6] | Potency [7] | Potency [8] | Potency [9] | Potency [10] | Potency [11] | Potency [12] | Potency [13] | Potency [17] | Potency [18] | Potency [15] | Potency [16]

COc1ccc(/C=N/NC(=O)c2ccncc2)cc1OC
inactive: Potency [1] | Potency [2] | Potency [3] | Potency [4] | Potency [5] | Potency [6] | Potency [7] | Potency [8] | Potency [9] | Potency [10] | Potency [11] | Potency [12] | Potency [13] | Potency [17] | Potency [15] | Potency [16]

SC1CCCC1
inactive: Potency [1] | Potency [2] | Potency [3] | Potency [4] | Potency [5] | Potency [6] | Potency [7] | Potency [8] | Potency [9] | Potency [10] | Potency [11] | Potency [12] | Potency [17] | Potency [14] | Potency [18] | Potency [15]

CC/C=C\CCCCCCCCCCOC(C)=O
inactive: Potency [1] | Potency [2] | Potency [3] | Potency [4] | Potency [5] | Potency [6] | Potency [7] | Potency [8] | Potency [9] | Potency [10] | Potency [11] | Potency [12] | Potency [17] | Potency [14] | Potency [18] | Potency [15] | Potency [16]

CC(O)CN (stereo unspecified)
inactive: Potency [1] | Potency [2] | Potency [3] | Potency [4] | Potency [5] | Potency [6] | Potency [7] | Potency [8] | Potency [9] | Potency [10] | Potency [11] | Potency [12] | Potency [13] | Potency [17] | Potency [14] | Potency [15] | Potency [16]

C[C@@H]1CN(c2c(F)c(F)c3c(=O)c(C(=O)O)cn(C4CC4)c3c2F)C[C@H](C)N1
inactive: activity change, negative = cytotoxicity [1] -4.39% [at 19 µM] | activity, positive = activation [2] 2.76% [at 19 µM] | activity change [3] 0.18% [at 11.8 µM, hits give high values] | activation [4] -0.0587% [at 15.8 µM] | activation [5] -1.01% [at 11.8 µM] | activity change, negative = cytotoxicity [6] 0.644% [at 13.5 µM] | activity change, negative = cytotoxicity [7] 9.6% [at 13.5 µM] | activity change, negative = cytotoxicity [8] -8.27% [at 13.5 µM] | activity, negative = inhibition [9] 0.835% [at 12.7 µM] | activation [10] -2.83% [at 15.9 µM] | activity, negative = inhibition [11] 7.07% [at 12.6 µM] | activation [12] -1.01% [at 15.8 µM] | activation [13] -2.17% [at 19 µM] | activation [15] 18.6% [at 19 µM] | activity change, negative = inhibition [16] -0.82% [at 18.9 µM]

Nc1ccc(/C=C/c2ccc(N)cc2S(=O)(=O)O)c(S(=O)(=O)O)c1
inactive: activity change, negative = cytotoxicity [1] -4.83% [at 0.349 µM] | activity, positive = activation [2] -0.938% [at 0.349 µM] | activity change [3] -1.31% [at 0.217 µM, hits give high values] | activation [4] -0.667% [at 0.29 µM] | activation [5] -1.11% [at 0.217 µM] | activity change, negative = cytotoxicity [6] -0.304% [at 0.249 µM] | activity change, negative = cytotoxicity [7] 0.884% [at 0.249 µM] | activity change, negative = cytotoxicity [8] -1.67% [at 0.249 µM] | activity, negative = inhibition [9] 63.5% [at 0.233 µM] | activation [10] 1.96% [at 0.292 µM] | activity, negative = inhibition [11] 18% [at 0.232 µM] | activation [12] 0.145% [at 0.29 µM] | activation [13] -0.633% [at 0.349 µM] | activity change, negative = inhibition [14] -6.48% [at 0.349 µM] | activation [18] -7.68% [at 0.349 µM] | activation [15] -13.5% [at 0.349 µM] | activity change, negative = inhibition [16] 6.36% [at 0.348 µM]
